Where “and” joins values, the source holds several entries; their conditions need not be identical. Equal values may be shown once. The panel holds about 83,000 compounds, 20% with a hit somewhere; the sample as a whole holds those more often.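 Testing used 96-well plates and a 48-hour single-concentration exposure. Example: -40 means 40% of the starting cells died.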 Calls of active or inactive are those of the source. Where a SMILES comes first, the peptide text is derived from it.

For the assay, the system named is LOX IMVI melanoma. Briefly: NCI-60 one-dose screen, 48 h (100 = growth as untreated, 0 = no growth, -100 = all killed). Conditions: 10 µM unless noted. The method, then:
Growth inhibition of the LOX IMVI human tumor cell line is measured as a screen for anti-cancer activity. Cells are grown in 96 well plates and exposed to the test compound for 48 hours. Compounds are tested at a single concentration, which is 10^-5 M for most compounds. The reported endpoint is percent growth (GI% or GIPRCNT), where numbers from 0 - 100% represent growth inhibition, and numbers from -100% - 0 represent cell death. For example, a value of 40 represents 60% growth inhibition. A value of 0 means no net growth occurred over the course of the experiment. A value of -40 indicates 40% of cells at the beginning of the experiment died by the end of the experiment. A value of -100 means all cells are dead at the end of the experiment.
NCI-60 Human Tumor Cell Lines Screen was performed using the standard one-dose NCI protocol, which is described in more detail at https://dtp.cancer.gov/discovery_development/nci-60/default.htm.
Compounds with GIPRCNT values below 10 were considered active. Activity score was based on GIPRCNT using the following formula: […]
Score is 0 for GIPRCNT values of 100 or above, 50 for GIPRCNT values of 0, and 100 for GIPRCNT values of -100.
In the case of `CC(=O)NCC(=O)c1ccc([N+](=O)[O-])cc1`, the growth was 95% (inactive).
With `O=C(Cc1ccccc1)c1ccc(O)c(Cl)c1`, the growth is 15.2% (inactive).
In the case of `Cc1ccc(S(=O)(=O)c2ccccc2)cc1`, the growth was 21% (inactive).
Turning to `Oc1ccc(Cc2ccccc2Cl)c(O)c1`, the growth is 86.3% (inactive).
The same measure for `O=c1[nH]cnc2c1ncn2C1OC(CO)C(O)C1O` (stereo not given): 101% (inactive) and 103% (inactive) and 91.7% (inactive); for `Cc1cc(-c2cc(C)c(O)c(C)c2)cc(C)c1O`: 76.8% (inactive); for `O=C(/C=C/c1ccccc1)c1ccccc1`: 89.7% (inactive).
With `N#CC(C#N)N=Nc1cc(Cl)ccc1Cl`, the growth is 109% (inactive).
Take `Nc1ccc2c(O)cc(S(=O)(=O)O)cc2c1`: the growth is 92.8% (inactive).
On to `CN1CNC(=O)NC1`, for which the growth is 99.6% (inactive) and 95.4% (inactive).
For `CC1=C/C(O)CC(=O)Cc2nc(co2)C(=O)N2CCC=C2C(=O)OC(C(C)C)C(C)/C=C\C(=O)NC/C=C\1` (stereo not given), the growth was 59.6% (inactive).
Take `NC(Cc1ccccc1)C(=O)NC(Cc1ccccc1)C(=O)O` (stereo not drawn) (H-Phe-Phe-OH; configuration not given here): the growth was 95.3% (inactive) and 103% (inactive).
The same measure for `NC(Cc1c[nH]c2ccccc12)C(=O)O` (stereo not given): 96.1% (inactive) and 95.8% (inactive).
Consider `COc1ccc(N/C=C/C2=[N+](C)c3ccccc3C2(C)C)c(OC)c1`, for which the growth was 96% (inactive).
Consider `CCCCOC(=O)/C=C\C(=O)NC(N)=O`, for which the growth was 79.1% (inactive).
For `CCCCCCCCCCCCCCCc1ccc(N)c(OC2OC(CO)C(O)C(O)C2O)c1` (stereo not given), the growth is 86.3% (inactive).
On to `CC(=O)OCC1OC(OC(C)=O)C(OC(C)=O)C(OC(C)=O)C1OC(C)=O` (stereo not given), for which the growth is 96.9% (inactive) and 97.3% (inactive).
Take `O=C(O)CCCl`: the growth is 104% (inactive).
Regarding `CC1CCC2(C(=O)O)CCC3(C)C(=CCC4C5(C)CCC(O)C(C)(C)C5CCC43C)C2C1C` (stereo not given), the growth is 25.3% (inactive) and 70.1% (inactive).
In the case of `NN1CCOC(c2ccccc2)C1` (stereo not given), the growth is 94.6% (inactive).
On to `O=c1n(CC2CO2)c(=O)n(CC2CO2)c(=O)n1CC1CO1` (stereo not given), for which the growth is 54.5% (inactive).
On to `CC(=O)Nc1ccc(S(N)(=O)=O)cc1`, for which the growth was 98% (inactive) and 92.1% (inactive).
Turning to `Brc1ccc(SSc2ccc(Br)cc2)cc1`, the growth is 3.5% (active).
The same measure for `O=C(CO)C(O)C(O)C(O)C(O)CO` (stereo not given): 103% (inactive) and 98.5% (inactive); for `CCCCNc1ccc(Nc2ccccc2)cc1`: 64.9% (inactive); for `c1ccc2c(c1)OC1OC2Oc2ccccc21`: 91.1% (inactive).
`O=C1c2c(O)ccc(O)c2C(=O)c2c(NCCNCCO)ccc(NCCNCCO)c21`: the growth is -66.4% (active) and -76.2% (active).
On to `O=C1CSC2=NCCN12`, for which the growth was 94% (inactive) and 90.1% (inactive).
As to `CC(C)C(C)(C)c1ccc(O)cc1`, the growth is 98.4% (inactive).
In the case of `CCN(CCNS(C)(=O)=O)c1ccc(N)c(C)c1`, the growth is 52.9% (inactive) and 68.4% (inactive).
The same measure for `Nc1nc(N)c2[nH]cnc2n1`: 83% (inactive); for `COc1cc(C(O)C2C(=O)OCC2C2(c3ccc4c(c3)OCO4)SCCCS2)cc(OC)c1OC` (stereo not given): 92.1% (inactive); for `CCCCOc1ccc(Nc2cc(Cl)ccc2C(=O)O)cn1`: 107% (inactive) and 90.5% (inactive).
The same measure for `OC1COC(OCc2ccccc2)C(O)C1O` (stereo not given): 94% (inactive).
The value for `C/C(=C\c1ccccc1)c1ccccn1` was 112% (inactive); that for `CCCCCCCCCCCCCCCCC(C(=O)O)C(O)(CC(=O)O)C(=O)O` (stereo not given) was 106% (inactive) and 0.982% (active).
`Cn1cnc([N+](=O)[O-])c1Sc1ncn[nH]1`: the growth was 93.1% (inactive).
In the case of `CC(C)NCC(O)c1ccc(O)c(O)c1` (stereo not given), the growth is 94.2% (inactive) and 111% (inactive) and 95.4% (inactive).
The same measure for `CC[C@H](CC[C@@H](C)[C@H]1CC[C@H]2[C@@H]3CC=C4C[C@@H](O)CC[C@]4(C)[C@H]3CC[C@]12C)C(C)C`: 92.6% (inactive) and 101% (inactive); for `Cc1cc2ccccc2cn1`: 102% (inactive) and 99.7% (inactive).
